Data: PubChem BioAssay (NCI)
This is part of a sample that, as a whole, favours compounds with a hit. Of some 79,000 tested, about 15% had one in any assay. The source made the active and inactive calls. No stated cut-off is given here; in the data, active means growth inhibition above about 70%; inactive means the rest. Where a SMILES comes first, the peptide text is derived from it. [ ]: non-standard residue; d: D form. The star is where a group is joined. ξ: configuration not given here. X15 = COc1ccc(C(N*)c2ccc(OC)cc2)cc1; NMeF = CN[C@@H](Cc1ccccc1)C(=O)O; NMeD = CN[C@@H](CC(=O)O)C(=O)O; NMeV = CN[C@H](C(=O)O)C(C)C; ξF = NC(Cc1ccccc1)C(=O)O; ξNMeV = CNC(C(=O)O)C(C)C; Cbz = O=C(OCc1ccccc1)*; Boc = CC(C)(C)OC(=O)*; Aib = CC(C)(N)C(=O)O; ξNMeA = CNC(C)C(=O)O; ξV = CC(C)C(N)C(=O)O

How the values were obtained:
[1] = NCI Yeast Anticancer Drug Screen. Data for the rad50 strain (AID 155);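 further: 0% = growth of vehicle-only cultures of the same strain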; conditions: S. cerevisiae rad50 strain growth inhibition; at 50.0 µM; active compounds read high
In short: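 Cells are treated with compound, grown, and their growth is then scored against vehicle-only cultures of the same repair-deficient yeast strain.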

[2] = NCI Yeast Anticancer Drug Screen. Data for the mec2-1 strain (AID 157); conditions: S. cerevisiae mec2-1 strain, at 50.0 µM, active compounds read high
In short: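 Test agents were screened against the mec2-1 yeast strain, with defined DNA repair or cell cycle alteration. Growth was scored as inhibition against vehicle-only controls.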

[3] = NCI Yeast Anticancer Drug Screen. Data for the sgs1 mgt1 strain (AID 161);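 further: 0% = growth of cultures given vehicle only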; conditions: S. cerevisiae sgs1 mgt1 strain, at 50.0 µM, active compounds read high
In short: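 Inhibition of yeast growth, normalised to vehicle-treated controls, is reported for a strain bearing genetic alterations in DNA damage repair.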

[4] = NCI Yeast Anticancer Drug Screen. Data for the cln2 rad14 strain (AID 165);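 further: 0% = growth equal to vehicle treated cultures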; conditions: S. cerevisiae cln2 rad14 strain, at 50.0 µM, active compounds read high
In short: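 Growth of compound-exposed yeast (cln2 rad14 genotype) measured and expressed as inhibition relative to vehicle.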

[5] = NCI Yeast Anticancer Drug Screen. Data for the bub3 strain (AID 167); conditions: S. cerevisiae bub3 mutant strain, at 50.0 µM, active compounds read high
In short: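 Part of a panel of yeast mutants defective in DNA damage repair or cell cycle regulation. Each strain is grown with compound, and inhibition is calculated relative to solvent-treated cultures.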

[6] = NCI Yeast Anticancer Drug Screen. Data for the mlh1 rad18 strain (AID 175); conditions: S. cerevisiae mlh1 rad18 strain growth inhibition; at 50.0 µM; active compounds read high
In short: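 In this whole-cell yeast screen, a strain with altered DNA damage repair is challenged with compound, and its growth is measured against matched vehicle-treated controls.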

Measured: growth inhibition

CCCCCC/C(=C\c1ccc(O)cc1)C(=O)O
inactive: [1] 17.6% | [2] 36.1% | [3] 32.8% | [4] 47.9% | [5] 39.6% | [6] 41.8%

C/C=C(/C)C(=O)OC12CC(C)C3(O)C(C=C(CO)C[C@]4(O)C(=O)C(C)=CC34)C1C2(C)C (some centres undefined)
inactive: [1] 16.2% | [2] 1.3% | [3] -12.6% | [4] -0.45% | [5] 7.5% | [6] 1.35%

COc1ccc(C(NC(=O)C[C@@H](C(=O)N(C)C(C)C(=O)O)N(C)C(=O)[C@@H]2CCCN2C(=O)[C@H](C(C)C)N(C)C(=O)C(C(C)C)N(C)C(=O)[C@H](Cc2ccccc2)N(C)C(=O)C(NC(=O)OC(C)(C)C)C(C)C)c2ccc(OC)cc2)cc1 (some centres undefined) (Boc-[ξV][NMeF][ξNMeV][NMeV]P[NMeD](X15)[ξNMeA]-OH)
inactive: [1] -30.5% | [2] -23.9% | [3] -20.9% | [4] -7.45% | [5] -6.25% | [6] -31.4%

C1CSCCSCCCSCCSCCCSCCSCCCSCCSC1
inactive: [1] 21.2% | [2] 20.9% | [3] 45.9% | [4] 13.4% | [5] 21.1% | [6] 44.6%

CCCCCN(CCOC(=O)c1ccc([N+](=O)[O-])cc1)CCOC(=O)c1ccc([N+](=O)[O-])cc1
inactive: [1] 7.5% | [2] 4.7% | [3] 7.25% | [4] 7.8% | [5] -2.6% | [6] 7.45%

O=C(Nc1ccc(F)c([N+](=O)[O-])c1)Nc1ccccc1C(F)(F)F
inactive: [1] 3.95% | [2] 29.6% | [3] 33.8% | [4] -3.5% | [5] 31.3% | [6] 25.8%

O=C(O)CSCc1ccccc1Cl
inactive: [1] 1.6% | [2] -6.05% | [3] -9.5% | [4] 8.25% | [5] -13.1% | [6] -11.1%

Cc1ccc(N=NC2Sc3nc4ccccc4n3C2=O)cc1 (centres undefined)
inactive: [1] -7.1% | [2] 9.75% | [3] -0.7% | [4] -35.5% | [5] 16.3% | [6] 13.2%

CCC(C)(C)C1CCCCC1OC(C)=O (centres undefined)
inactive: [1] 7.95% | [2] -2.6% | [3] 2.55% | [4] 7.95% | [5] 2.9% | [6] 1.25%

CC(=O)c1ccc(NC(=O)/C(=N\NC(N)=O)C(C#N)CC(C)(C)C=O)cc1 (centres undefined)
inactive: [1] 29.3% | [2] 17.4% | [3] -2.55% | [4] 21.1% | [5] 33.6% | [6] 16.6%

NC(=O)C(=O)C(c1ccccc1)c1ccccc1
inactive: [1] 0.3% | [2] 4.55% | [3] -1.1% | [4] -4.05% | [5] 7.95% | [6] -8.35%

O=C(NCCCN1CCN(CCCNC(=O)Nc2ccc(Br)cc2)CC1)Nc1ccc(Br)cc1
inactive: [1] 27.7% | [2] 10.8% | [3] 38.4% | [4] 12.2% | [5] -1.5% | [6] 23.4%

O=C1NCC(c2ccccc2)(c2ccccc2)O1
inactive: [1] 26.9% | [2] 11.3% | [3] 10.3% | [4] 11.8% | [5] 4.45% | [6] 19.4%

CC(C)(NC(=O)OCc1ccccc1)C(=O)NC(Cc1ccccc1)C(=O)O (centres undefined) (Cbz-[Aib]-[ξF]-OH)
inactive: [1] -26.6% | [2] -61% | [3] -5.7% | [4] 19.8% | [5] 11.2% | [6] -11.3%

C(#Cc1c2ccccc2c(C#Cc2ccccc2)c2c(-c3ccccc3)cccc12)c1ccccc1
inactive: [1] -11.1% | [2] 13.1% | [3] -3.5% | [4] 4.05% | [5] 45.6% | [6] 24.5%

Clc1ccc(N=Cc2ccc(C=Nc3ccc(Cl)cc3)cc2)cc1
inactive: [1] 8% | [2] 9.25% | [3] 24.1% | [4] 21.6% | [5] 15% | [6] 19.9%

Nc1nc(Sc2ccccn2)ccc1[N+](=O)[O-]
inactive: [1] 0.25% | [2] -12.8% | [3] -2.1% | [4] -27.1% | [5] -12.1% | [6] -6.45%

Cc1ccccc1[B-]12OCC[N+]1(CNC(=O)c1ccccc1O)CCO2 (centres undefined)
inactive: [1] 26% | [2] -2.1% | [3] 3.5% | [4] 16.6% | [5] 1.35% | [6] 8.5%

COC(=O)CC(c1ccc(OC)cc1)C(CC(=O)OC)c1ccc(OC)cc1 (centres undefined)
inactive: [1] -19.2% | [2] -29.8% | [3] 13.9% | [4] 15.8% | [5] 25.9% | [6] -20.1%

CCOC(=O)C1NC(=O)C(C(=O)OCC)C1C(C)C (centres undefined)
inactive: [1] 9.45% | [2] 20.9% | [3] 0.35% | [4] -8.25% | [5] -4.05% | [6] -9.05%

CC1C2(c3ccccc3)C(C(=O)c3ccccc3)NC(c3ccccc3)C12c1ccccc1 (centres undefined)
inactive: [1] 46% | [2] 6.35% | [3] 28.2% | [4] 18.9% | [5] 2.2% | [6] 34.6%

COc1cccc(/C=C2\C(=O)N(C(=O)c3ccc(NC(C)=O)cc3)N=C2C)c1
inactive: [1] -43.9% | [2] -25.8% | [3] -57% | [4] -17.2% | [5] -38% | [6] -40.1%

Nc1ncc2c(n1)SCC2
inactive: [1] -10.3% | [2] -5.8% | [3] -8.25% | [4] -19.7% | [5] -17.6% | [6] -19.6%

CCCCN=NNc1cn(C2OC(CO)C(O)C2O)c(=O)[nH]c1=O (centres undefined)
inactive: [1] -22.4% | [2] 0.9% | [3] 4.85% | [4] 13.3% | [5] 10.8% | [6] 21.8%

COc1ccc(C(=O)c2cccc(C(=O)c3ccc(OC)cc3)c2)cc1
inactive: [1] -13.1% | [2] -19.4% | [3] -3.5% | [4] -0.9% | [5] -13.5% | [6] -4.15%

O=C(O)/C=C/C(=O)Nc1ccccc1Cl
inactive: [1] 10.4% | [2] 29.6% | [3] 48.9% | [4] 0% | [5] 42.2% | [6] 21%

Nc1cc([N+](=O)[O-])cc(S(=O)(=O)O)c1O
inactive: [1] -5.15% | [2] -2.95% | [3] -14.2% | [4] -65.8% | [5] 7.45% | [6] -26%

NC(N)=NC(CC(=O)O)c1ccccc1 (centres undefined)
inactive: [1] -1.15% | [2] -20% | [3] -26.4% | [4] -26.2% | [5] -46.4% | [6] 10.2%

NC(=O)C1C2C=CC(O2)C1C(=O)O (centres undefined)
inactive: [1] -26.6% | [2] -12.9% | [3] -10.3% | [4] -23.6% | [5] -1.9% | [6] 5.4%

CC(=O)Nc1cc(=O)[nH]c2c1CCC2
inactive: [1] -4.05% | [2] 5.25% | [3] -1.8% | [4] -16.4% | [5] -3.6% | [6] -4.7%

O=S1(=O)CCCCC1C(O)(c1ccccc1)c1ccccc1 (centres undefined)
active: [1] 96% | [2] 94.2% | [3] 91.2% | [4] 95.5% | [5] 95.8% | [6] 96%

CC(C)NC(=O)NCCc1c[nH]c2ccccc12
inactive: [1] -49.9% | [2] -11.8% | [3] 1.85% | [4] 6.95% | [5] 16.2% | [6] -13.2%

CC(C)CNC(=O)C(=O)NCC(C)C
inactive: [1] -4.65% | [2] -9.7% | [3] -1.6% | [4] -41.5% | [5] -21.4% | [6] -2.4%

Nc1nc(=O)n(C2OC(CO)C(O)C2Cl)cc1I (centres undefined)
inactive: [1] 10.4% | [2] -3.8% | [3] 1.1% | [4] -5.1% | [5] 7.8% | [6] -0.75%

COC(=O)c1cc(C)c(C)c2c1NC(=O)CNC2=O
inactive: [1] -4.1% | [2] -4.2% | [3] 3.95% | [4] 19.8% | [5] -3.7% | [6] 7.95%

CC1(c2ccc(Cl)cc2)NC(=O)NC1=O (centres undefined)
inactive: [1] -27.3% | [2] 3.1% | [3] -7.65% | [4] -29.5% | [5] 9.85% | [6] -20.1%

CCC(=S)Nc1ccc(Cl)cc1
inactive: [1] -1.9% | [2] -44.6% | [3] -34.5% | [4] -21.2% | [5] -36.9% | [6] -35.4%

O=C1NCC/C1=C\c1ccccc1
inactive: [1] -7.2% | [2] -10.7% | [3] -4.6% | [4] -8.05% | [5] -6.65% | [6] -15.4%

CCCCCCCCCCCCCCO
inactive: [1] 21.9% | [2] -22.8% | [3] -19.7% | [4] -54.8% | [5] 1.3% | [6] 16.9%

CCCCCCCCCC1OCC(COCC)O1 (centres undefined)
inactive: [1] -2.6% | [2] -9% | [3] 7.5% | [4] -17.4% | [5] 14.8% | [6] -7.15%

CC(=O)NNc1ccc(C(=O)O)cc1
inactive: [1] 13.2% | [2] 1% | [3] 1.85% | [4] -13.4% | [5] -2.7% | [6] -2.4%

O=C(O)CCc1ccccc1C(=O)O
inactive: [1] 19.6% | [2] -19.6% | [3] -2% | [4] -9.8% | [5] -10.1% | [6] 9.5%

Cn1c2c(c3ccccc31)=NN1CCN=C1N=2
inactive: [1] 11.2% | [2] -2.95% | [3] -0.15% | [4] -28.2% | [5] 17.2% | [6] 4%

COC1CC(NC(=O)c2ccccc2)C(O)C(C)O1 (centres undefined)
inactive: [1] 8.65% | [2] 18.3% | [3] 11.6% | [4] 10.6% | [5] 0.8% | [6] 8.5%
